Source: PubChem
CHX counter – counter-screen for Shiga toxin inhibitors: cycloheximide protein synthesis inhibition | cell reporter, cycloheximide protein synthesis inhibition counterscreen | max response, % | actives 12% (n = 300,000) | AID 2314; in the data active means max response mostly above about 13%, no sharp cut-off; inactive means mostly below about 14%; further: read at 38.3 µM for the half of the compounds with a filed dose; 0% is about no effect
Pf growth 48h – P. falciparum growth inhibition at 48 hours (one generation); P. falciparum luciferase growth in erythrocytes, 48 h; Potency, µM (top dose mostly 28.7 µM), without a hit: at the highest dose activity change, negative = inhibition, usual class: inhibitors; actives 5.9% (n = 310,000); further: potency means the concentration at half of the fitted maximal effect; on the % scale 0 is the no-effect control and ±100 the full control effect
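Cell-based growth assay: transgenic P. falciparum expressing firefly luciferase, cultured in red cells within RPMI 1640 containing 0.5% w/v Albumax, 24 mM bicarbonate and gentamycin. A drop in luciferase activity indicates inhibition.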
LmPK inhibitor – LmPK (Leishmania mexicana) enzyme inhibition; Q27686; purified LmPK, Kinase-Glo ATP luminescence, 1 h; actives 0.37% (n = 290,000); Potency, µM (titrated, usually from 57.5 µM), inactives show top-dose activity change, negative = inhibition, most hits filed as inhibitors; AID 1721; further: potency means the concentration at half of the fitted maximal effect; on the % scale 0 is the no-effect control and ±100 the full control effect
Target sequence (Q27686 whole entry, looked up): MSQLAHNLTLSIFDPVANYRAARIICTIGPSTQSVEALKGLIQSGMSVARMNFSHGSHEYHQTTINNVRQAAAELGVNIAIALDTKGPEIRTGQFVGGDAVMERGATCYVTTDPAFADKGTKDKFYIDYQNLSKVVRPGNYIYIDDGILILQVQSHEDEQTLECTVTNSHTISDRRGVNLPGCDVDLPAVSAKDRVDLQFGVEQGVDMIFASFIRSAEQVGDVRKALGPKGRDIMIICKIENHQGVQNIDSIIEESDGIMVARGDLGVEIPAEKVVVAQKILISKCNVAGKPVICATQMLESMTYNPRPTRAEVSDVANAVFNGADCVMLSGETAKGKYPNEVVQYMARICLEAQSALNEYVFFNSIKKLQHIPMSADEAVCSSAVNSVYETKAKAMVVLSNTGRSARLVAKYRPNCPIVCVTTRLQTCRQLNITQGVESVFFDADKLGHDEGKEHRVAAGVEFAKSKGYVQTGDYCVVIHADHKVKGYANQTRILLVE
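Pyruvate kinase activity monitored as ATP production (luciferase luminescence). Conditions: 0.1 nM enzyme, 0.5 mM PEP, 0.1 mM ADP, 1 h, RT; normalized against uninhibited and no-enzyme wells.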
Pf growth 96h – P. falciparum growth inhibition at 96 hours | P. falciparum luciferase reporter growth, 96 h | Potency, µM (doses to about 28.7 µM), for inactives: at the highest dose activity change, negative = inhibition, hits mostly inhibitors | actives 6.9% (n = 320,000) | AID 504834; further: potency means the concentration at half of the fitted maximal effect; on the % scale 0 is the no-effect control and ±100 the full control effect
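Cell-based qHTS: luciferase-tagged P. falciparum in erythrocytes (2% hematocrit, 0.05% parasitemia final) incubated with compounds for 96 hours, 37 C, 5% CO2; luciferase detection reagent then added and luminescence measured.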
Shiga toxin inh – Shiga toxin inhibition; Vero cells, Shiga toxin protein synthesis inhibition reporter; inhibition, % at 38.7 µM; actives 9.2% (n = 290,000); AID 2315; in the data active means inhibition mostly above about 28%, no sharp cut-off; inactive means mostly below about 43%; further: 0% is about no effect
Numbers without * were called inactive; ? = inconclusive; nt = no result shown. This is a sample that favours compounds with a hit; in the whole collection about 22% have one here. Unless noted, the call rests on the fitted dose curve; in most records, active means well fitted inhibition curve with a large enough effect; inconclusive means small, poorly fitted or top-dose-only effect, or another doubt; inactive means no such curve, though single readings can be large or run the other way.

SMILES	CHX counter	Pf growth 48h	LmPK inhibitor	Pf growth 96h	Shiga toxin inh
O=C(NCc1ccc(Cl)cc1)c1ccc(OCC2CCCO2)cc1 (configuration not stated)	-3.1	9.4%	-2.0%	7.3%	13.5
CCOc1ccc(-n2c(C)c(C(C)=O)c3cc(OCC(N)=O)ccc32)cc1	-1.9	13.1µM*	0.2%	0.1%	-11.1
Cc1nn(CCc2n[nH]c(=S)n2-c2cccc(Cl)c2)c(C)c1[N+](=O)[O-]	-7.9	nt	8.91µM*	9.9%	-14.1
CN1/C(=C\C=Nc2ccccc2)C(C)(C)c2ccccc21	-2.3	?	-18.9%	?	-15.5
O=C(NC1CCCC1)C(c1ccncc1)N(C(=O)Cn1nnc(-c2ccccc2F)n1)c1cccc(F)c1 (configuration not stated)	-3.0	28.9%	4.8%	13.6%	-6.4
COCCN(C(=O)Cc1cccs1)C(C(=O)NC1CCCC1)c1ccc(OC)c(OC)c1 (configuration not stated)	3.5	-28.3%	8.7%	18.9%	1.4
O=C(NNC(=S)Nc1ccccc1)Nc1ccccc1	33.6*	45.8%	4.3%	74.7%	88.3*
Cc1ccc(S(=O)(=O)N2CCC(=O)N(C(COCc3ccc(Cl)cc3Cl)Cc3ccccc3)CC2)cc1 (configuration not stated)	-1.9	?	5.9%	?	7.4
CCn1c(C)c(C(=O)Nc2ccc(OC)cc2)c2cc(OC)ccc21	19.4*	58.2%	0.8%	46.7%	27.3
O=C(Cc1ncc(C(F)(F)F)cc1Cl)NCCc1ccccn1	0.4	483.4%	-4.6%	18.8%	16.7
CN1c2ccccc2C(C)(C)C12CC(c1cccc(S(=O)(=O)N3CCCC3)c1)=NO2 (configuration not stated)	-2.6	10.4µM*	3.4%	?	-0.9
COc1ccc(C(C)NC(=O)Nc2ccc(C(C)=O)cc2)cc1OC (configuration not stated)	22.6*	-8.1%	-3.1%	284.7%	22.7
Cc1cccc(NC(=O)CSc2nccn2Cc2ccco2)c1	61.6*	67.4%	-8.5%	80.6%	90.8*
CCOc1ccc2[nH]c(C(=O)N/N=C/c3cc(OC)c(OC)c(OC)c3)cc2c1	-1.6	nt	-6.4%	11.7µM*	12.7
COc1ccccc1C(CNC(=O)c1ccc(C)c(S(=O)(=O)N2CCCCC2)c1)N1CCCC1 (configuration not stated)	nt	?	nt	10.4µM*	nt
Cc1[nH]n(C(C)(C)C)c(=O)c1Sc1ccccc1	6.4	-10.8%	2.3%	11.7µM*	-9.1
COC(=O)c1c(NC(=O)c2ccco2)sc2c1CCN(C(C)C)C2	0.6	-0.9%	3.6%	?	-7.1
O=C(Nc1nc2ccc(F)cc2s1)C1CCN(S(=O)(=O)c2cc([N+](=O)[O-])ccc2Cl)CC1	33.9*	?	0.5%	?	52.0*
CN(/N=C/c1c[nH]c2ccccc12)c1cnn(-c2ccc(F)c(Cl)c2)c(=O)c1Cl	-5.4	nt	9.3%	-17.6%	14.0
Cc1c(NC(=O)Nc2ccc3c(c2)OCO3)cccc1[N+](=O)[O-]	42.1*	65.2%	-14.8%	0.2%	76.5*
Cc1ccc(OCC(=O)Nc2ccccc2F)cc1C	36.2*	73.0%	-8.2%	?	81.3*
Cc1cc(C)cc(NC(=O)CSc2nccn2Cc2ccco2)c1	21.9*	20.3%	-5.3%	3.5%	45.1
CCc1ccc(C(C(=O)NCc2ccc(OC)cc2)N(CCOC)C(=O)Cc2cccs2)cc1 (configuration not stated)	1.7	4.15µM*	5.9%	1.47µM*	-11.6
O=C(COc1ccccc1)N=C1SC2CS(=O)(=O)CC2N1Cc1ccccc1 (configuration not stated)	3.4	?	3.9%	13.1µM*	-5.3
O=C(/C=C/c1ccc(Cl)cc1Cl)Nc1cccc(S(=O)(=O)NC2=NCCC2)c1	13.9*	217.7%	1.8%	170.5%	43.8
SMILES	CHX counter	Pf growth 48h	LmPK inhibitor	Pf growth 96h	Shiga toxin inh
CC(=O)c1cccc(-n2c(CCC(=O)O)ccc2-c2cccs2)c1	26.3*	?	1.8%	?	52.4
CSc1ccc(C(=O)NC2CCSc3ccccc32)cc1 (configuration not stated)	11.4*	-5.3%	-1.3%	?	38.3
CN(C)S(=O)(=O)n1cc(/C=C(\NC(=O)c2ccccc2Cl)C(=O)N2CCCC2)c2ccccc21	-3.4	?	-1.4%	-17.1%	-7.6
COCCCn1c(=NC(=O)c2ccccc2)c(C#N)cc2c(=O)n3cccc(C)c3nc21	-1.6	2.94µM*	5.9%	?	-6.6
CCOC(=O)c1c(C)n(C)c2ccc(OC(C)=O)cc12	-0.9	21.5%	-0.9%	?	0.8
COc1cc(C(=O)Nc2ccc(N3CCCS3(=O)=O)cc2)c([N+](=O)[O-])cc1OC	nt	0.8%	nt	7.7%	nt
O=C(Cc1ccccc1)Nc1sc2c(c1C(=O)Nc1ccc(Cl)cc1)CCOC2	2.7	nt	nt	nt	10.2
CC(=O)N1CCN(c2ccc(Nc3ncnc4c3oc3ccccc34)cc2)CC1	42.8*	-21.2%	-13.3%	?	128.4
CC1=C(C(=O)OC2CCC(C)CC2)C(c2ccc(O)c([N+](=O)[O-])c2)NC(=O)N1 (configuration not stated)	-3.3	-14.5%	10.1%	?	nt
COc1cccc(C(=O)Nc2ccc(C(=O)NCC(C)C)cc2)c1	-5.5	-9.0%	2.8%	38.8%	12.0
COc1cnc(-c2ccccn2)nc1Sc1c(Cl)cccc1Cl	-1.3	1.65µM*	5.1%	2.08µM*	-9.0
CCOC(=O)c1cc2c(=O)n3cccc(C)c3nc2n(Cc2ccco2)c1=NC(=O)c1cccnc1	6.4	?	3.7%	?	32.8*
C=C1c2ccccc2NC(=S)N1Cc1ccc2c(c1)OCO2	41.2*	17.5%	-1.8%	93.7%	65.4*
O=C(Nc1cccc(NC(=O)c2ccco2)c1)c1cccc(Br)c1	20.5	0.0%	-2.7%	-13.5%	85.8*
Nc1nc(N)c(C=Nc2ccc(Br)cc2)c(Nc2ccc(Br)cc2)n1	9.3	0.586µM*	1.9%	0.329µM*	21.4
CC(C)OC(=O)CSc1nc(Cc2cccs2)nc2ccccc12	16.3	?	8.6%	-25.1%	6.7
O=C(Nc1ccc2c(c1)CCC2)Nc1ccccc1Cl	57.0*	95.7%	-8.1%	?	154.9*
COc1cc(OC)c(C(=O)Nc2cccc(C(C)=O)c2)cc1OC	18.9*	nt	16.6%	2.4%	25.2
COC(=O)C1=C(c2ccc(F)cc2OCc2ccccc2)C[C@@H]2CC[C@H]1N2C(=O)NCc1ccc([N+](=O)[O-])cc1	nt	11.7µM*	nt	?	nt
O=C(Nc1ccccc1)N1CC=C(c2ccc(F)cc2)CC1	52.1*	10.4µM*	2.4%	nt	94.9*
CC1=NOC(=O)/C1=C\c1ccc(-c2ccccc2Br)o1	-7.5	5.4%	-9.3%	14.7µM*	-9.1
Cc1[nH]c2ccccc2c1SCCNC(=O)c1ccc(Br)o1	5.3	?	3.8%	?	-3.3
CN1c2ccccc2C(C)(C)C12CC(c1ccc(S(=O)(=O)N3CCCCC3)cc1)=NO2 (configuration not stated)	-2.8	-11.2%	4.5%	-20.1%	-9.2
CCCCNc1c(N)n(CCCC)c(=O)[nH]c1=O	-0.3	?	1.9%	?	-15.7
COc1ccccc1NC(=O)c1cc(S(=O)(=O)NC2CCCC2)ccc1F	1.1	3.9%	-1.3%	-15.0%	-6.9
